Out of some 69,000 compounds screened, about 8,600 (12%) showed an effect of 50% or more. This is one part of a sample in which strong results are shown more often than they occur.
tested on: Plasmodium berghei; experiment: Screen against P. berghei liver stage (PbLuc), transformed with Luciferase, at 10uM; type: functional, HepG2; conditions: tested at 10 uM

Point of comparison: O=C(c1cnn[nH]1)N1CCCC1c1nc2cc(F)ccc2[nH]1 (stereo not given), INHIBITION 11.8%. Against it:
- COCCN1CCC2(CC1)CC1(CCN(S(C)(=O)=O)CC1)N(C)C2=O — higher, 40.8%
- CC(=O)Nc1ccc(Oc2cc(C)nc(C3CCCNC3)c2)cc1 (stereo not given) — higher, 14.355%
- CSCC(C)NS(=O)(=O)c1ccc(C)c(N(C)C)c1 (stereo not given) — lower, -37.7%
- Cc1cnc(N2C(=O)CSC2c2ccc(N(C)C)cc2)s1 (stereo not given) — higher, 39.9%
- CC(C)c1nn(C)c(Cl)c1CNCc1ccc(N(C)C)nc1 — higher, 18.85%
- CC(=O)Nc1ccc(S(=O)(=O)NC(=O)CCC2CCCO2)cc1 (stereo not given) — higher, 57.2%
- Cc1ccc(S(=O)(=O)NC(=O)CCC2CCCO2)cc1 (stereo not given) — lower, -7.35%
- O=C(CCC1CCCO1)NS(=O)(=O)c1ccc(Cl)cc1 (stereo not given) — lower, -11.4%
- Cc1nccn1CCCC(=O)N1CCC(N(C)c2cccnn2)CC1 — higher, 12.7%
- CN(Cc1ccco1)c1ccc(C(=O)NCCCc2ccccn2)cn1 — higher, 58.2%
- CN(C)c1ccc(C(=O)NCCCc2ccccn2)cn1 — higher, 62.8%
- CCn1c(N)nc2cc(C(=O)NCCCc3ccccn3)cnc21 — the same, 11.8%
- CCN(C)c1ccc(C(=O)NCCCc2ccccn2)cn1 — lower, -17.9%
- O=C(NCCCc1ccco1)c1cnc(N2CCOCC2)nc1 — lower, -18.8%
- CN(CC(C)(C)C)c1ccc(C(=O)NCCCc2ccccn2)cn1 — lower, -20.6%
- Cc1ccc(CN2CCOC3(CCN(CC4CCOC4)CC3)C2)cc1 (stereo not given) — higher, 36.7%
- CSCCC(Nc1nc(C)cc(C)n1)C(=O)NC1CCCC1 (stereo not given) — higher, 36.8%
- COC(=O)c1ccc(N2CCN(C(=O)C(C)C)C(C)C2)cc1 (stereo not given) — lower, -37.6%
- COC(=O)c1ccc(N2CCN(C(=O)c3cnccn3)C(C)C2)cc1 (stereo not given) — lower, -23.8%
- COC(=O)c1ccc(N2CCN(C(=O)c3cnc(C)cn3)C(C)C2)cc1 (stereo not given) — higher, 66.7%
- COC(=O)c1ccc(N2CCN(C(=O)c3cc(C)on3)C(C)C2)cc1 (stereo not given) — higher, 54.3%
- COC(=O)c1ccc(N2CCN(C(=O)c3cc(C)no3)C(C)C2)cc1 (stereo not given) — lower, -11.4%
- COCC(=O)N1CCN(c2ccc(C(=O)OC)cc2)CC1C (stereo not given) — lower, -31.4%
- Cc1cc(Oc2ccc(NC(=O)C3CC3)cc2)cc(C2CCNCC2)n1 — lower, 10.535%
- CN(CCCc1cnn(C)c1)c1nccc(-c2cc(C(=O)O)ccn2)n1 — higher, 21.2%
- Cc1cccc(CN2Cc3nccn3CC(CN3CCOCC3)C2)c1 (stereo not given) — higher, 43.9%
- O=C1COc2cc(C(=O)NS(=O)(=O)c3cc(Cl)ccc3Cl)ccc2N1 — higher, 37.4%
- CN(C)C(=O)COCc1cncc2c1CCN(Cc1ccccn1)C2 — lower, -11%
- COc1ccc(-c2nccc(C3CCCN3C)n2)cc1 (stereo not given) — higher, 16.5%
- O=C(N1CCCC1)N1CCOCC2(C1)CN(c1ccccc1)C(=O)CO2 (stereo not given) — lower, -1.36%
- COc1ccc(NC(=O)C2CC2)cc1OCc1cccnc1 — higher, 34.1%
- COc1ccc(NC(C)=O)cc1OCc1cccnc1 — higher, 66.5%
- COc1ccc(NC(=O)C(C)(C)C)cc1OCc1cccnc1 — higher, 43.4%
- Cc1nnc(N2CCCC3(CN(Cc4ccc(C)s4)CCO3)C2)o1 (stereo not given) — lower, 1.81%
- COCc1noc(-c2ccc(N(C)Cc3cc(C)no3)nc2)n1 — higher, 33.5%
- COCc1noc(-c2ccc(N(C)Cc3c(C)n[nH]c3C)nc2)n1 — higher, 56.9%
- COCc1noc(-c2ccc(N(C)Cc3ccc(C)o3)nc2)n1 — lower, -26.7%
- Cc1ccc(N2CCN(C(=O)[C@@H]3CCC(=O)N3)CC2=O)cc1 — lower, 4.95%
- O=C(NCc1ccc(Cl)cc1)C1CCCN(c2ccc3nncn3n2)C1 (stereo not given) — higher, 15.7%
- CC(C)CC(=O)N1CCCC1c1cc(CO)[nH]n1 (stereo not given) — lower, -0.7%
- O=C(NC1CC1)c1nnn(-c2cccc(C(F)(F)F)c2)c1C1CC1 — higher, 18.6%
- Cc1ccc(F)c(-n2nnc(C(=O)O)c2-c2ccncc2)c1 — lower, 7.9%
- CC(C)NC(=O)c1nnn(-c2cccc(F)c2)c1C1CC1 — lower, -18.9%
- CCc1ccc(-n2nnc(C(=O)O)c2-c2ccncc2)cc1 — lower, 6%
- O=C(O)c1nnn(-c2ccccc2)c1-c1ccncc1 — higher, 54%
- O=C(O)c1nnn(-c2cccc(C(F)(F)F)c2)c1-c1ccncc1 — higher, 65.6%
- O=C(O)c1nnn(-c2ccccc2F)c1-c1ccncc1 — higher, 50.7%
- O=C(O)c1nnn(-c2ccc(Cl)c(C(F)(F)F)c2)c1-c1ccncc1 — lower, -5.59%
- CC(C)NC(=O)c1nnn(-c2cccc(C(F)(F)F)c2)c1C1CC1 — higher, 58.5%
- O=C(O)c1nnn(-c2ccc(C(F)(F)F)cc2)c1-c1ccncc1 — higher, 18.4%
- O=C(O)c1nnn(-c2cc(F)cc(F)c2)c1-c1ccncc1 — higher, 16.8%
- O=C(O)c1nnn(-c2ccc(F)c(F)c2)c1-c1ccncc1 — lower, -6.32%
- COc1cc2cc3c(nc2cc1OC)OCCN(Cc1ccco1)C3 — higher, 16.5%
- COCCCNC(=O)CN(C)C(=O)CN(C)c1ccc(C#N)cn1 — lower, -12.1%
- CC(=O)N1CCn2c(-c3ccccc3)cnc2C12CCNCC2 — higher, 33%
- Cc1nn(C)c(N(C)C)c1CNCC(O)c1ccccc1F (stereo not given) — higher, 25.1%
- Cc1cc(C(=O)N2CCCC(C(=O)c3cccs3)C2)c(=O)[nH]c1C (stereo not given) — higher, 33.3%
- O=C(c1cnc(NCC2CCCO2)c(Cl)c1)N1CCCCC1 (stereo not given) — higher, 32.2%
- O=C(c1cnc(NCc2cccnc2)c(Cl)c1)N1CCCCC1 — higher, 56.3%
- N#Cc1ccc(CNc2ncc(C#N)cc2Cl)cc1 — higher, 20.1%
- N#Cc1cnc(NCc2cccc(C(=O)N3CCCC3)c2)c(Cl)c1 — higher, 57.5%
- O=C(c1cnc(NCc2sccc2Br)c(Cl)c1)N1CCCCC1 — higher, 24.2%
- N#Cc1cnc(NCc2ccc(C(=O)NC3CC3)cc2)c(Cl)c1 — lower, -32.9%
- CCc1ccc(CN(C)Cc2nc(COc3ccccc3)no2)nc1 — higher, 29.6%
- c1ccc(CN2CCc3ncnc(C4CC4)c3CC2)nc1 — higher, 21.1%
- O=C(c1cscn1)N1CCC[C@]2(C[C@@H](OCC3CC3)CO2)C1 — higher, 36.9%
- Cc1cc(C(=O)NCc2ccccc2CN(C)Cc2ccco2)on1 — higher, 77.2%
- CN(Cc1ccco1)Cc1ccccc1CNC(=O)c1csnn1 — higher, 46.4%
- Cc1ncccc1C(=O)NCc1ccccc1CN(C)Cc1ccco1 — higher, 67.3%
- Cc1cc(CN(C)C(=O)NCc2ccco2)no1 — higher, 14.1%
- CN(Cc1ccco1)Cc1ccccc1CNC(=O)c1c[nH]nn1 — lower, -1.28%
- CN(Cc1ccco1)Cc1ccccc1CNC(=O)c1cnccn1 — higher, 63.3%
- CN(Cc1ccco1)Cc1ccccc1CNC(=O)c1ccc[nH]1 — higher, 30.1%
- CN(Cc1ccco1)Cc1ccccc1CNC(=O)c1cnc[nH]1 — higher, 69.3%
- CN(Cc1ccco1)Cc1ccccc1CNC(=O)c1cc[nH]n1 — higher, 30.1%
- CN(Cc1ccco1)Cc1ccccc1CNC(=O)c1ccncc1 — lower, -4.86%
- Cc1oc(C)c(C(=O)NCc2ccccc2CN(C)C)c1C — higher, 25.55%
- CN(C)c1ncccc1CNC(=O)NCc1ccco1 — lower, -36.3%
- CCS(=O)(=O)c1ccccc1N1CCC(NC(=O)C(C)C)CC1 — lower, -25.8%
- CO[C@@H]1CCC[C@@H](NC(=O)C(C)(C)c2cccc(F)c2)[C@H]1O — lower, 10.855%
- Cc1cccc(C)c1NC(=O)c1n[nH]c(-n2cnnc2)n1 — higher, 19.6%
- CC(C)N(C)Cc1nnc2n1CCCN(S(=O)(=O)C1CC1)C2 — higher, 36.4%
- c1ccc(OCc2nnc3n2CCN(CC2CC2)C3)nc1 — higher, 39.3%
- Cc1c(C2CCCN(C(=O)Cc3ccccn3)C2)n2c(nc1=O)CCC2 (stereo not given) — higher, 34.1%
- O=C(NCCc1nccs1)[C@H](c1ccccc1)n1cnnn1 — lower, -20.8%
- CC(O)CNC(=O)CCc1nc2ncccc2[nH]1 (stereo not given) — higher, 26.6%
- Cc1nc(C(=O)N2CCN(S(C)(=O)=O)CC2)c(-c2cccc(F)c2)s1 — higher, 17.7%
- CN(C)c1nccc(N2CCO[C@H]3CN(Cc4ccsc4)C[C@H]32)n1 — higher, 65.1%
- c1cnc(N2CCO[C@H]3CN(Cc4ccsc4)C[C@H]32)nc1 — higher, 42.7%
- c1cc(CN2C[C@@H]3OCCN(CCN4CCCC4)[C@@H]3C2)cs1 — lower, 11.3%
- Cc1cc(C)cc(CN2C[C@@H]3OCCN(CC(=O)N(C)C)[C@@H]3C2)c1 — higher, 66.6%
- Cc1cccc(CN2C[C@@H]3OCCN(c4cnccn4)[C@@H]3C2)n1 — lower, -18.5%
- Cc1ccc(N2CCO[C@H]3CN(Cc4ccoc4)C[C@H]32)nn1 — higher, 41.6%
- CN(C)C(=O)CN1CCO[C@H]2CN(Cc3ccoc3)C[C@H]21 — higher, 31.2%
- Cc1cccc(CN2C[C@@H]3OCCN(c4ccnc(N(C)C)n4)[C@@H]3C2)c1 — higher, 77.5%
- Cc1cccc(CN2C[C@@H]3OCCN(CC(=O)N(C)C)[C@@H]3C2)c1 — higher, 39.4%
- CCOCCCNC(=O)C1CCC(=O)N(CCc2ccc(Cl)cc2)C1 (stereo not given) — higher, 16.3%
- COc1ccc(C(=O)Nc2ccccc2C(C)C)c(OC)n1 — lower, -17.2%
- COc1ccc([C@@H]2CN(Cc3cccnc3N)C[C@H]2N(C)C)cc1 — higher, 30.3%
- O[C@@H]1CCN(CC2CC2)[C@H]1Cc1ccccc1 — lower, -14.4%
- Cc1nc(C)n(CC2CN(Cc3cccnc3)Cc3nccn3C2)n1 (stereo not given) — higher, 25.1%
- Cc1ncsc1C(=O)NCCCN1CCCCCC1=O — lower, -21.2%
- Cc1nc(S(=O)(=O)N2CCSCC2)cn1C — lower, -50.7%
- CCN(CC)Cc1cc(=O)n2c(n1)CN(C(=O)c1ccnnc1)CCC2 — lower, -20.2%
